Assay results from PubChem BioAssay (Tox21).
Inconclusive results are not listed. The source made the active and inactive calls. Unless noted, the call rests on the fitted dose curve.

Columns and labels:
[1] = qHTS assay to identify small molecule antagonists of the sonic hedgehog signaling (Shh) pathway (AID 1259369); further: nearly all actives have a fitted effect of over 45% in size; further: potency means the concentration at half of the fitted maximal effect
Method in brief: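 NIH/3T3-derived 3T3Gli1-Luc cells with stably integrated Gli1-Luc reporter were preincubated 4hr at 37 C, then given compounds in DMSO plus Shh conditioned medium and incubated 24hr. Firefly luciferase luminescence read after 30min reagent at room temperature.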

[2] = biological target: Estrogen receptor beta (Homo sapiens) (UniProt Q92731); assay: qHTS assay to identify small molecule agonists of the estrogen receptor beta (ER-beta) signaling pathway (AID 1259377; active means well fitted activation curve with a large enough effect in the signal ratio in the repeat runs, not every such curve was filed as active; the % refers to the signal ratio)
Chain of Estrogen receptor beta (Homo sapiens) (Q92731 whole entry, looked up): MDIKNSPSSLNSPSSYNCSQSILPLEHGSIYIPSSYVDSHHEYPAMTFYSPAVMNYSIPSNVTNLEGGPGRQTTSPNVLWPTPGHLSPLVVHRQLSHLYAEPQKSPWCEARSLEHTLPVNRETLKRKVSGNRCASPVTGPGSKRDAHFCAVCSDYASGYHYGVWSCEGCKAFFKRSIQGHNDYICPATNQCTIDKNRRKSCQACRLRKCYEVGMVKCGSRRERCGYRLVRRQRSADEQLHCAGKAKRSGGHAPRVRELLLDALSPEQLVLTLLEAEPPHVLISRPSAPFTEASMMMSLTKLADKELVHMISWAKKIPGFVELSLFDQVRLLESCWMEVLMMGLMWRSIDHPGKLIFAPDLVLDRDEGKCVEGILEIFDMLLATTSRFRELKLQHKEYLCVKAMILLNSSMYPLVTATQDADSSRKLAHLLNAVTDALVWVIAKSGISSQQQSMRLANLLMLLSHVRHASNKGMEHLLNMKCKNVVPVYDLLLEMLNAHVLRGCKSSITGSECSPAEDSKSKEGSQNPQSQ
Method in brief: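 Beta-lactamase reporter readout: fluorescence of LiveBLAzer B/G FRET substrate after 2 h at room temperature, following 16 h compound treatment of ER-beta-UAS-bla HEK293T cells at 37C in 2% charcoal-stripped FBS medium.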

[3] = biological target: Estrogen receptor beta (Homo sapiens) (UniProt Q92731); assay: qHTS assay to identify small molecule antagonists of the estrogen receptor beta (ER-beta) signaling pathway (AID 1259378; active means well fitted inhibition curve with a large enough effect in the signal ratio in the repeat runs, not every such curve was filed as active; the % refers to the signal ratio; further: potency means the concentration at half of the fitted maximal effect)
Method in brief: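 Antagonist mode: compounds added to beta-lactamase reporter HEK293T ER-beta-UAS cells stimulated with E2 (1nM final), 16 hr at 37C. LiveBLAzer B/G FRET substrate, 2 hours room temperature, fluorescence read-out.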

[4] = qHTS assay to identify small molecule agonists of the androgen receptor (AR) signaling pathway in the presence of an antagonist - cell viability counter screen (AID 1259379; active means well fitted curve in the direction sought with a large enough effect in the repeat runs; an effect the other way counts as inactive or inconclusive; further: nearly all actives have a fitted effect of over 25% in size; further: potency means the concentration at half of the fitted maximal effect)
Method in brief: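 MDA-kb2 human breast carcinoma cells (stable MMTV-luciferase, AR/GR responsive) were seeded 3,000 cells/well, pre-incubated 5 hr at 37C without CO2, then given 3.0uM nilutamide and compounds at 15 concentrations for 16 hr. Viability was read by CellTiter-Fluor fluorescence.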

[5] = qHTS assay to identify small molecule antagonists of the estrogen receptor beta (ER-beta) signaling pathway - cell viability counter screen (AID 1259382; active means well fitted curve in the direction sought with a large enough effect in the repeat runs; an effect the other way counts as inactive or inconclusive; further: nearly all actives have a fitted effect of over 55% in size; further: potency means the concentration at half of the fitted maximal effect)
Method in brief: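 ER-beta-UAS-bla HEK293T cells (2,000/well, 2% charcoal-stripped FBS) were pre-incubated 6 hr at 37C, then given compound plus 1nM final 17-beta-estradiol for 16 hr. Viability was read in the same wells by CellTiter-Glo luminescence after 30 min at room temperature.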

[6] = biological target: Estrogen receptor (Homo sapiens) (UniProt P03372); assay: qHTS assay to identify small molecule agonists of the estrogen receptor alpha (ER-alpha) signaling pathway in the presence of an antagonist (AID 1259383); further: top concentration of the series differs between compounds; nearly all actives have a fitted effect of over 15% in size
Chain of Estrogen receptor (Homo sapiens) (P03372 whole entry, looked up): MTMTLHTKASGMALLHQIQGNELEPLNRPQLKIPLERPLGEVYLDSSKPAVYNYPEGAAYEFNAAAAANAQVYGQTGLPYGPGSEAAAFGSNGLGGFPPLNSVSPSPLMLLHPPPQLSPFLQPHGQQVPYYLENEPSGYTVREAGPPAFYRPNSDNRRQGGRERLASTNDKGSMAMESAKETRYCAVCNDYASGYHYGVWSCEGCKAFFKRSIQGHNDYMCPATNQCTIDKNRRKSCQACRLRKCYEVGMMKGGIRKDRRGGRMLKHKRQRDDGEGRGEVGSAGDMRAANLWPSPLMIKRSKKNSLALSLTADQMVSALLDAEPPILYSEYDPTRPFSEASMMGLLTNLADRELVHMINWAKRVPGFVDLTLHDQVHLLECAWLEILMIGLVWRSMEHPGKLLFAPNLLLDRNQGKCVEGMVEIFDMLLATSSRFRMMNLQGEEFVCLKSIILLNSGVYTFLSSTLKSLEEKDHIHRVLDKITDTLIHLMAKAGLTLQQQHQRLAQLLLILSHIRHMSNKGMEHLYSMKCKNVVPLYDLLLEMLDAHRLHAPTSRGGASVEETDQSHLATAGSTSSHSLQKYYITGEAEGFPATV
Method in brief: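 VM7Luc4E2 cells (endogenous full-length ER-alpha, 4×ERE-luciferase) were precultured 5 days in phenol red-free medium with 10% charcoal-stripped FBS, given 10.0nM ICI-182,780 (final), then treated with compounds at 15 concentrations for 22hr at 37C; luminescence read with ONE-Glo.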

[7] = qHTS assay to identify small molecule agonists of the estrogen receptor alpha (ER-alpha) signaling pathway in the presence of an antagonist - cell viability counter screen (AID 1259386; active means well fitted curve in the direction sought with a large enough effect in the repeat runs; an effect the other way counts as inactive or inconclusive;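 further: cells exposed to compounds for 22 h at 37 °C before the viability read; nearly all actives have a fitted effect of over 30% in size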; further: potency means the concentration at half of the fitted maximal effect)
Method in brief: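 VM7Luc4E2 cells (endogenous full-length ER-alpha, 4×ERE-luciferase) were held 5 days in phenol red-free medium with 10% charcoal-stripped FBS, plated, then given 10.0nM ICI-182,780 and compounds at 15 concentrations for 22hr at 37C; viability read by CellTiter-Fluor fluorescence.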

[8] = biological target: Progesterone receptor (Homo sapiens) (UniProt P06401); assay: qHTS assay to identify small molecule agonists of the progesterone receptor (PR) signaling pathway (AID 1346784); further: nearly all actives have a fitted effect of over 30% in size; further: potency means the concentration at half of the fitted maximal effect
Chain of Progesterone receptor (Homo sapiens) (P06401 whole entry, looked up): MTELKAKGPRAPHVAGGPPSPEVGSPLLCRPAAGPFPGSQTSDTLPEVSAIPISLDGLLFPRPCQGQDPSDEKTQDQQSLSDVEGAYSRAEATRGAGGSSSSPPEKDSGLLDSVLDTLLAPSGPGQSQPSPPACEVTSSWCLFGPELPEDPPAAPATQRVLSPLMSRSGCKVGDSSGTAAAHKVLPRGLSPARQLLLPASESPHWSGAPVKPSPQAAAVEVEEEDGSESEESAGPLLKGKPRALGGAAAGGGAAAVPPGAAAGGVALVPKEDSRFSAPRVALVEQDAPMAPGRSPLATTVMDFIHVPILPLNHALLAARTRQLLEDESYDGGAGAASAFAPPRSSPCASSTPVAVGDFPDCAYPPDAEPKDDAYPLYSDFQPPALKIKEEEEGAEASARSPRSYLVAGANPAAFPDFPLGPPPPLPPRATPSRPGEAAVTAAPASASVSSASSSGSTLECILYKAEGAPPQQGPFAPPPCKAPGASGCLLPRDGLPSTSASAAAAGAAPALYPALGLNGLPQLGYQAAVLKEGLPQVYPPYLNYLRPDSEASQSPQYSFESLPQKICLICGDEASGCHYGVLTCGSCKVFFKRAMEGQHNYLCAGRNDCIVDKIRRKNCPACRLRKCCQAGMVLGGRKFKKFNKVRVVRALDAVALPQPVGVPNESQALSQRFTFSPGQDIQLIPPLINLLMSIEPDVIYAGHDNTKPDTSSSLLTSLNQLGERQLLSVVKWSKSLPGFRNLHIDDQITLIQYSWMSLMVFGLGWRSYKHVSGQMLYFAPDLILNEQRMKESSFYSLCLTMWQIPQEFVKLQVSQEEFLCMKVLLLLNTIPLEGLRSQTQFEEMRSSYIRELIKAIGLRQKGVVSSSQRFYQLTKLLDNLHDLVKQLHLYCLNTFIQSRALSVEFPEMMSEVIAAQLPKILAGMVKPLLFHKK
Method in brief: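 HEK 293T PR-UAS-bla reporter cells, 2% charcoal-stripped FBS; 6 hr settle at 37C/5% CO2, compound (DMSO) 16 hr, LiveBLAzer B/G FRET substrate 2 hr RT, fluorescence intensity read.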

[9] = qHTS assay to identify small molecule antagonists of the progesterone receptor (PR) signaling pathway - cell viability counter screen (AID 1346798; active means well fitted curve in the direction sought with a large enough effect in the repeat runs; an effect the other way counts as inactive or inconclusive; further: nearly all actives have a fitted effect of over 50% in size; further: potency means the concentration at half of the fitted maximal effect)
Method in brief: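 Luminescence readout (CellTiter-Glo, 30 min, RT) of viability in PR-UAS-bla HEK293T cells exposed to compound and R5020 agonist for 16 hr at 37C, 5% CO2; run in the same wells as the beta-lactamase reporter read.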

[10] = qHTS assay to identify small molecule agonists of the progesterone receptor (PR) signaling pathway - cell viability counter screen (AID 1346799); further: nearly all actives have a fitted effect of over 45% in size; further: potency means the concentration at half of the fitted maximal effect
Method in brief: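 HEK293T PR-UAS-bla, 3,000 cells/well, 2% charcoal-stripped FBS; 6 h settle, compound 16 h at 37C/5% CO2; LiveBLAzer 2 h RT, then CellTiter-Glo 30 min RT, luminescence read.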

[11] = qHTS assay to identify small molecule antagonists of the TGF-beta/Smad signaling pathway - cell viability counter screen (AID 1346824; active means well fitted curve in the direction sought with a large enough effect in the repeat runs; an effect the other way counts as inactive or inconclusive; further: nearly all actives have a fitted effect of over 50% in size)
Method in brief: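 Cytotoxicity counter-screen run in the same wells as the beta-lactamase Smad reporter read: CellTiter-Glo luminescence after 30 min at room temperature. HEK 293T SBE-bla cells had 5 hr compound exposure at 37 C with TGF-beta1 (0.25 ng/mL stock).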

[12] = qHTS assay to identify small molecule agonists of the TGF-beta/Smad signaling pathway (AID 1346859; active means well fitted activation curve with a large enough effect in the signal ratio in the repeat runs, not every such curve was filed as active; the % refers to the signal ratio; further: series mostly up to about 77 µM)
Method in brief: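 Read-out: fluorescence at 460 and 530 nm (405 nm excitation) after a 2 hr room-temperature incubation with beta-lactamase FRET substrate. SBE-bla HEK 293T cells had been treated with test compounds for 5 hr at 37 C.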

[13] = biological target: Thyrotropin-releasing hormone receptor (Homo sapiens) (UniProt P34981); assay: qHTS assay to identify small molecule agonists of the thyrotropin-releasing hormone receptor (TRHR) signaling pathway (AID 1346891); further: series mostly up to about 58 µM
Chain of Thyrotropin-releasing hormone receptor (Homo sapiens) (P34981 whole entry, looked up): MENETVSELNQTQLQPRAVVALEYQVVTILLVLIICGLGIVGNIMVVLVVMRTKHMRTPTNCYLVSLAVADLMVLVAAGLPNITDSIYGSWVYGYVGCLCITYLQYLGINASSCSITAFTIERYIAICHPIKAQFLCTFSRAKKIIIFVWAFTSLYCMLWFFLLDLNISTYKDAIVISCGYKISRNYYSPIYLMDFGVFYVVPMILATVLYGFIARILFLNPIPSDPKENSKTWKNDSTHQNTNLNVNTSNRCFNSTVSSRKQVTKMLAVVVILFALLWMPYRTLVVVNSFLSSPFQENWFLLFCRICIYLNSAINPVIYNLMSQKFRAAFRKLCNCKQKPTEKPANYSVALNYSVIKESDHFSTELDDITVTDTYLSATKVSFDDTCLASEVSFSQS
Method in brief: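 HEK293/TRHR cells, 1500 per well, 18 h 37 °C; Ca dye 2 h 37 °C; pin-tool compound addition (agonist mode); kinetic fluorescence 3 min, 1 s reads; 15 concentrations, triplicate.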

[14] = qHTS assay to identify small molecule agonists or antagonists of the thyroid stimulating hormone receptor (TSHR) signaling pathway - wild type cell line counter screen (AID 1259384)
Method in brief: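 Counter screen in untransfected Hek293: compounds (15-point titration, triplicate) plus phosphodiesterase inhibitor Ro20-1724 added after 18 h plating; 30 min RT. Intracellular cAMP via competitive d2/cryptate immunoassay, 1 h incubation.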

[15] = qHTS assay to identify small molecule agonists of the TGF-beta/Smad signaling pathway - cell viability counter screen (AID 1346829; active means well fitted curve in the direction sought with a large enough effect in the repeat runs; an effect the other way counts as inactive or inconclusive; further: top concentration of the series differs between compounds; nearly all actives have a fitted effect of over 45% in size)
Method in brief: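 In parallel with the Smad reporter read, viability of HEK 293T cells stably carrying SBE-bla is quantified by ATP luminescence following 5 hr compound treatment.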

[16] = biological target: Thyrotropin-releasing hormone receptor (Homo sapiens) (UniProt P34981); assay: qHTS assay to identify small molecule antagonists of the thyrotropin-releasing hormone receptor (TRHR) signaling pathway (AID 1346877; active means well fitted inhibition curve with a large enough effect in the repeat runs, not every such curve was filed as active; further: series mostly up to about 51 µM)
Method in brief: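 TRHR-expressing HEK293 cells were seeded, cultured 18 h at 37 °C, then loaded with calcium dye for 2 h. Compounds were pre-incubated 5 min at room temperature before 1 nM TRH (final) was added, and kinetic fluorescence was recorded for 3 min.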

[17] = biological target: Androgen receptor (Homo sapiens) (UniProt P10275); assay: qHTS assay to identify small molecule agonists of the androgen receptor (AR) signaling pathway in the presence of an antagonist (AID 1259381); further: nearly all actives have a fitted effect of over 15% in size; further: potency means the concentration at half of the fitted maximal effect
Chain of Androgen receptor (Homo sapiens) (P10275 whole entry, looked up): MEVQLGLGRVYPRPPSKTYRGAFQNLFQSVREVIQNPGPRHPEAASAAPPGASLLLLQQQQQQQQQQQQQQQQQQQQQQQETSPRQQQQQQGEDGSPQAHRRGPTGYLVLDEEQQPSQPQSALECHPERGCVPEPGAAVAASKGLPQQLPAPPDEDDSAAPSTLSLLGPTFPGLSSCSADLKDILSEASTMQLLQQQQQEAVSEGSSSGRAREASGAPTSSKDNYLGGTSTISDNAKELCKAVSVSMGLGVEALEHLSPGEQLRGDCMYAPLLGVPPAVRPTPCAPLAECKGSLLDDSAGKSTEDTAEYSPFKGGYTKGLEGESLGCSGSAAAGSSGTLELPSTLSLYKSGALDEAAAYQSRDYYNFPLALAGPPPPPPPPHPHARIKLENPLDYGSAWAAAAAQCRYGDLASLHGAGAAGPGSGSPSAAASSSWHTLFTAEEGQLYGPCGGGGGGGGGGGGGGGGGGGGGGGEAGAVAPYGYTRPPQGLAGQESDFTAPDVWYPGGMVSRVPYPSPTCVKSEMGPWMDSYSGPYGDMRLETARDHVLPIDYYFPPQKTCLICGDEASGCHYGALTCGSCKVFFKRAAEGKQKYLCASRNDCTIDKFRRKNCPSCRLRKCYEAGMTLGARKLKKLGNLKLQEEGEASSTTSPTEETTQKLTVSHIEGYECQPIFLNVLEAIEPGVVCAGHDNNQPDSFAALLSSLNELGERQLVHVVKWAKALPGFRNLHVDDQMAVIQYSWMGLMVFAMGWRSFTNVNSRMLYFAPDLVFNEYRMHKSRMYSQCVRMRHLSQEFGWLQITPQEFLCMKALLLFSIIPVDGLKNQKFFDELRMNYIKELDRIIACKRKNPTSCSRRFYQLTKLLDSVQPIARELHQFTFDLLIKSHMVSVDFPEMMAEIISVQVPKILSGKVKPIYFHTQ
Method in brief: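 MDA-kb2 human breast carcinoma cells carrying an MMTV-luciferase reporter (AR- and GR-responsive) were treated with compounds at 15 concentrations plus 3.0uM final nilutamide for 16hr at 37C without CO2; luminescence was read after ONE-Glo addition.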

[18] = biological target: Progesterone receptor (Homo sapiens) (UniProt P06401); assay: qHTS assay to identify small molecule antagonists of the progesterone receptor (PR) signaling pathway (AID 1346795; active means well fitted inhibition curve with a large enough effect in the signal ratio in the repeat runs, not every such curve was filed as active; the % refers to the signal ratio; further: potency means the concentration at half of the fitted maximal effect)
Method in brief: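 Beta-lactamase reporter, HEK293T PR-UAS-bla line; 2% charcoal-stripped FBS; 6 hr pre-incubation, 37C/5% CO2. Compound + R5020 1 nM final, 16 hr. LiveBLAzer B/G FRET substrate, 2 hr RT; fluorescence intensity read.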

[19] = qHTS assay to identify small molecule agonists of the estrogen receptor beta (ER-beta) signaling pathway - cell viability counter screen (AID 1259380; active means well fitted curve in the direction sought with a large enough effect in the repeat runs; an effect the other way counts as inactive or inconclusive; further: nearly all actives have a fitted effect of over 30% in size; further: potency means the concentration at half of the fitted maximal effect)
Method in brief: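 ER-beta-UAS-bla HEK293T cells in medium with 2% charcoal-stripped FBS were preincubated 6 hr at 37C, dosed with compound in DMSO for 16 hr, then after the bla read, CellTiter-Glo was added for 30 min at room temperature; luminescence recorded.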

[20] = biological target: Thyrotropin receptor (Homo sapiens) (UniProt P16473); assay: qHTS assay to identify small molecule antagonists of the thyroid stimulating hormone receptor (TSHR) signaling pathway (AID 1259385); further: nearly all actives have a fitted effect of over 20% in size
Chain of Thyrotropin receptor (Homo sapiens) (P16473 whole entry, looked up): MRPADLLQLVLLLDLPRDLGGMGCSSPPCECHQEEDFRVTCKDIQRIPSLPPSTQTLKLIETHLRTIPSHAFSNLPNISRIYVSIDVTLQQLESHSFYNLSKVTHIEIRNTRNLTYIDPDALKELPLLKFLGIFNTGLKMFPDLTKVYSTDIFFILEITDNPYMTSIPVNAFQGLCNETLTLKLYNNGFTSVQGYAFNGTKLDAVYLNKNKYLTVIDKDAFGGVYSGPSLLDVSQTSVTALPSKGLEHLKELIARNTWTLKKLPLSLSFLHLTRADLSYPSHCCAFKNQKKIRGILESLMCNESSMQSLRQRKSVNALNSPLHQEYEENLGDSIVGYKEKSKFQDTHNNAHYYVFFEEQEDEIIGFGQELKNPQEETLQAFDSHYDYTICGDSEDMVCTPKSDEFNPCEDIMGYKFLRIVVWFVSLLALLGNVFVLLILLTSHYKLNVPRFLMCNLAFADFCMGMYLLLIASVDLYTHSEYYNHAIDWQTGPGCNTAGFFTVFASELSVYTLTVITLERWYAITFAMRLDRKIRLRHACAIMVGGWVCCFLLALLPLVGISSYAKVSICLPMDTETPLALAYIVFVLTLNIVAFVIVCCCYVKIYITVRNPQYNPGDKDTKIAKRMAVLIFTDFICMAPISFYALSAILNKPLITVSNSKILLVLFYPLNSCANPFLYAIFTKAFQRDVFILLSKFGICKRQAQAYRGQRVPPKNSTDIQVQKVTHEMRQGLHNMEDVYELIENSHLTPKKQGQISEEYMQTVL
Method in brief: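 Antagonist mode: compound-treated TSHR-expressing HEK293 cells were stimulated with 1.5 ng/mL TSH (final) in presence of Ro20-1724 for 30 min at RT. HTRF cAMP detection after 1 h; each compound tested at 15 concentrations, triplicate.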

Measured: Potency

C#CCN(C)CCCOc1ccc(Cl)cc1Cl
not listed: [14] | [15] | [16] | [17] | [18] | [19] | [20]
inactive: all other assays above

CCCCC(CC)COC(=O)COc1ccc(Cl)cc1Cl (stereo unspecified)
not listed: [17] | [18] | [19] | [20]
inactive: all other assays above

CC(C)CC(=O)C1C(=O)c2ccccc2C1=O
active: [1] 61.1 µM
not listed: [3] | [7] | [8] | [9] | [10] | [19] | [20]
inactive: all other assays above

CCN(CC)c1ccc(C(=C2C=CC(=[N+](CC)CC)C=C2)c2cc(S(=O)(=O)O)ccc2S(=O)(=O)[O-])cc1
inactive: [2] | [3] | [17] | [5] | [18] | [9] | [10] | [12] | [13]
active: [1] 2.66 µM | [4] 26.6 µM | [7] 23.7 µM

CCCCCCCCCCCC(=O)OC[C@@H](O)[C@H]1OC[C@H](OCCO)[C@H]1OCCO
not listed: [3] | [17]
inactive: all other assays above

CCCCCCCCCCCCCCOS(=O)(=O)O
active: [19] 30.6 µM | [5] 61.1 µM | [10] 30.6 µM
not listed: [3] | [9] | [17] | [18] | [20]
inactive: all other assays above

CNCCCCOc1ccccc1Cc1ccccc1
inactive: [2] | [6] | [14] | [7] | [8] | [11] | [12] | [13]
active: [1] 10.6 µM | [3] 11.9 µM | [19] 11.9 µM | [18] 26.6 µM | [9] 6.68 µM | [10] 6.68 µM

CCc1c(C(=O)NN2CCCCC2)nn(-c2ccc(Cl)cc2Cl)c1-c1ccc(Br)cc1
active: [3] 4.33 µM | [18] 3.44 µM
not listed: [5] | [10] | [12] | [15] | [17] | [19]
inactive: all other assays above

c1ccc(-c2ccccn2)nc1
not listed: [3] | [10] | [16] | [18]
inactive: all other assays above

CC1OC(=O)C(C)OC1=O (stereo unspecified)
not listed: [8] | [17] | [18] | [19]
inactive: all other assays above

Nc1cccc(S(=O)(=O)c2cccc(N)c2)c1
not listed: [3] | [8] | [15] | [17]
inactive: all other assays above

COc1cc(C(=O)OCCCN2CCCN(CCCOC(=O)c3cc(OC)c(OC)c(OC)c3)CC2)cc(OC)c1OC
active: [1] 6.68 µM | [19] 23.7 µM | [7] 13.3 µM
not listed: [4] | [8] | [16]
inactive: all other assays above

CCCCC(=O)OCC(=O)[C@H]1[C@H](C)C[C@H]2[C@@H]3C[C@H](F)C4=CC(=O)C=C[C@]4(C)[C@@]3(F)[C@@H](O)C[C@@]21C
active: [17] 6.7 nM | [8] 13.3 nM
not listed: [10] | [13] | [16] | [19]
inactive: all other assays above

Cn1c(=O)cc(Oc2ccc(F)cc2F)c2cnc(NCC(C)(C)O)nc21
active: [1] 27.3 µM
inactive: [2] | [4] | [19] | [5] | [6] | [8] | [11] | [15] | [12]

O=C(Nc1ccccc1)c1ccccc1O
inactive: [2] | [17] | [5] | [8] | [9] | [15] | [12] | [16] | [13]
active: [1] 54.5 µM | [4] 61.1 µM

Cc1oc(-c2ccccc2)nc1CCOc1cccc2c1ccn2CCC(=O)O
inactive: [1] | [2] | [5] | [14] | [20] | [8] | [11] | [15]
active: [3] 30.6 µM | [19] 10.9 µM | [7] 19.3 µM

CC(=O)c1ccc2c(c1)N(CCCN1CCC(CCO)CC1)c1ccccc1S2
inactive: [2] | [8] | [11] | [15] | [12]
active: [1] 11.9 µM | [3] 15 µM | [19] 26.6 µM

CC(=O)NO
not listed: [3] | [6] | [8] | [9] | [17] | [18]
inactive: all other assays above

O=C(NCC1CN(c2ccc(N3CCOCC3=O)cc2)C(=O)O1)c1ccc(Cl)s1 (stereo unspecified)
not listed: [5] | [10] | [17] | [19]
inactive: all other assays above
